# Experimental data published in the supplement of paper PMC8728848.
# This is one part of a sample in which the strongest signals are shown more often than they occur.
# How the values were obtained:
# Test in all cases: glycan array binding signal (z-score within array); higher = stronger binding
# Details in all cases: glycan notation: IUPAC condensed, linker removed
# Fuc(a1-2)Gal = target: Fuc(a1-2)Gal
# Method in brief: (§1)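 The Consortium for Functional Glycomics database supplied 3228 glycan arrays, of which those lacking an available protein sequence were dropped. The binding signal, a within-array Z-score, was averaged across arrays of the same protein sequence and across linkers. Negative scores can be read as non-binding.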
# [1] = target: Fuc(a1-2)Gal(b1-3)GlcNAc(b1-3)Gal(b1-4)Glc
# Method in brief: as §1
# [2] = target: Fuc(a1-2)Gal(b1-3)GlcNAc(b1-3)[Fuc(a1-2)Gal(b1-3)GlcNAc(b1-6)]GalNAc
# Method in brief: as §1
# Fuc(a1-2)Gal(b1-4)GlcNAc = target: Fuc(a1-2)Gal(b1-4)GlcNAc
# Method in brief: as §1
# [3] = target: Fuc(a1-2)Gal(b1-4)GlcNAc(b1-6)GalNAc
# Method in brief: as §1
# [4] = target: Fuc(a1-2)Gal6S(b1-3)GlcNAc6S
# Method in brief: as §1
# [5] = target: Fuc(a1-2)Gal6S(b1-4)Glc6S
# Method in brief: as §1
# [6] = target: Fuc(a1-2)[Gal(a1-3)]Gal(b1-3)GlcNAc(b1-2)Man(a1-3)[Fuc(a1-2)[Gal(a1-3)]Gal(b1-3)GlcNAc(b1-2)Man(a1-6)]Man(b1-4)GlcNAc(b1-4)[Fuc(a1-6)]GlcNAc
# Method in brief: as §1
# [7] = target: Fuc(a1-2)[Gal(a1-3)]Gal(b1-4)GlcNAc(b1-3)GalNAc
# Method in brief: as §1
# [8] = target: Fuc(a1-2)[GalNAc(a1-3)]Gal(b1-4)Glc
# Method in brief: as §1
# [9] = target: Fuc(a1-2)[GalNAc(a1-3)]Gal(b1-4)GlcNAc(b1-2)Man(a1-3)[Fuc(a1-2)[GalNAc(a1-3)]Gal(b1-4)GlcNAc(b1-2)Man(a1-6)]Man(b1-4)GlcNAc(b1-4)[Fuc(a1-6)]GlcNAc
# Method in brief: as §1
# [10] = target: Fuc(a1-3)[Gal(b1-4)]GlcNAc6S
# Method in brief: as §1
# [11] = target: Fuc(a1-3)[Gal3S(b1-4)]Glc
# Method in brief: as §1
# [12] = target: Gal(a1-3)Gal(b1-4)GlcNAc(b1-2)Man(a1-3)[Gal(a1-3)Gal(b1-4)GlcNAc(b1-2)Man(a1-6)]Man(b1-4)GlcNAc(b1-4)GlcNAc
# Method in brief: as §1
# Gal(b1-3)GalNAc(b1-3)Gal = target: Gal(b1-3)GalNAc(b1-3)Gal
# Method in brief: as §1
# [13] = target: Gal(b1-3)GlcNAc(a1-6)Gal(b1-4)GlcNAc
# Method in brief: as §1
# Gal(b1-3)GlcNAc(b1-2)Man = target: Gal(b1-3)GlcNAc(b1-2)Man
# Method in brief: as §1
# [14] = target: Gal(b1-3)GlcNAc(b1-3)Gal(b1-4)Glc
# Method in brief: as §1
# [15] = target: Gal(b1-3)GlcNAc(b1-3)Gal(b1-4)GlcNAc(b1-2)[Gal(b1-3)GlcNAc(b1-3)Gal(b1-4)GlcNAc(b1-6)]Man(a1-6)[Gal(b1-3)GlcNAc(b1-3)Gal(b1-4)GlcNAc(b1-2)Man(a1-3)]Man(b1-4)GlcNAc(b1-4)[Fuc(a1-6)]GlcNAc
# Method in brief: as §1
# [16] = target: Gal(b1-3)GlcNAc(b1-3)Gal(b1-4)GlcNAc(b1-3)Gal(b1-4)GlcNAc(b1-2)[Gal(b1-3)GlcNAc(b1-3)Gal(b1-4)GlcNAc(b1-3)Gal(b1-4)GlcNAc(b1-6)]Man(a1-6)[Gal(b1-3)GlcNAc(b1-3)Gal(b1-4)GlcNAc(b1-3)Gal(b1-4)GlcNAc(b1-2)Man(a1-3)]Man(b1-4)GlcNAc(b1-4)[Fuc(a1-6)]GlcNAc
# Method in brief: as §1
# [17] = target: Gal(b1-3)GlcNAc(b1-3)Gal(b1-4)[Fuc(a1-3)]GlcNAc
# Method in brief: as §1
# Gal(b1-4)GlcNAc(b1-2)Man = target: Gal(b1-4)GlcNAc(b1-2)Man
# Method in brief: as §1
# [18] = target: Gal(b1-4)GlcNAc(b1-3)Gal(b1-4)GlcNAc(b1-3)Gal(b1-4)GlcNAc(b1-2)Man(a1-3)[Gal(b1-4)GlcNAc(b1-3)Gal(b1-4)GlcNAc(b1-3)Gal(b1-4)GlcNAc(b1-2)Man(a1-6)]Man(b1-4)GlcNAc(b1-4)[Fuc(a1-6)]GlcNAc
# Method in brief: as §1
# [19] = target: Gal(b1-4)GlcNAc(b1-3)Gal(b1-4)GlcNAc(b1-3)Gal(b1-4)GlcNAc(b1-3)Gal(b1-4)GlcNAc(b1-3)Gal(b1-4)GlcNAc(b1-2)[Gal(b1-4)GlcNAc(b1-3)Gal(b1-4)GlcNAc(b1-3)Gal(b1-4)GlcNAc(b1-3)Gal(b1-4)GlcNAc(b1-3)Gal(b1-4)GlcNAc(b1-6)]Man(a1-6)[Gal(b1-4)GlcNAc(b1-3)Gal(b1-4)GlcNAc(b1-3)Gal(b1-4)GlcNAc(b1-3)Gal(b1-4)GlcNAc(b1-3)Gal(b1-4)GlcNAc(b1-2)Man(a1-3)]Man(b1-4)GlcNAc(b1-4)[Fuc(a1-6)]GlcNAc
# Method in brief: as §1
# [20] = target: Gal(b1-4)GlcNAc(b1-3)Gal(b1-4)GlcNAc(b1-6)[Gal(b1-3)]GalNAc
# Method in brief: as §1
# Gal3S(b1-4)Glc6S = target: Gal3S(b1-4)Glc6S
# Method in brief: as §1
# Gal6S(b1-4)Glc = target: Gal6S(b1-4)Glc
# Method in brief: as §1
# [21] = target: GalNAc(b1-3)Gal(a1-6)Gal(b1-4)Glc
# Method in brief: as §1
# [22] = target: GlcNAc(a1-6)Gal(b1-4)GlcNAc
# Method in brief: as §1
# [23] = target: GlcNAc(b1-2)[GlcNAc(b1-4)]Man(a1-3)[GlcNAc(b1-4)][GlcNAc(b1-2)[GlcNAc(b1-6)]Man(a1-6)]Man(b1-4)GlcNAc(b1-4)[Fuc(a1-6)]GlcNAc
# Method in brief: as §1
# GlcNAc(b1-3)Fuc = target: GlcNAc(b1-3)Fuc
# Method in brief: as §1
# [24] = target: GlcNAc(b1-3)Gal(b1-4)GlcNAc(b1-2)Man(a1-3)[GlcNAc(b1-3)Gal(b1-4)GlcNAc(b1-2)Man(a1-6)]Man(b1-4)GlcNAc(b1-4)GlcNAc
# Method in brief: as §1
# [25] = target: GlcNAc(b1-3)Gal(b1-4)GlcNAc(b1-3)Gal(b1-4)GlcNAc(b1-3)Gal(b1-4)GlcNAc(b1-3)Gal(b1-4)GlcNAc(b1-2)Man(a1-3)[GlcNAc(b1-3)Gal(b1-4)GlcNAc(b1-3)Gal(b1-4)GlcNAc(b1-3)Gal(b1-4)GlcNAc(b1-3)Gal(b1-4)GlcNAc(b1-2)Man(a1-6)]Man(b1-4)GlcNAc(b1-4)GlcNAc
# Method in brief: as §1
# [26] = target: GlcNAc(b1-4)GlcNAc(b1-4)GlcNAc
# Method in brief: as §1
# [27] = target: GlcNAc(b1-4)GlcNAc(b1-4)GlcNAc(b1-4)GlcNAc(b1-4)GlcNAc
# Method in brief: as §1
# [28] = target: GlcNAc(b1-4)GlcNAc(b1-4)GlcNAc(b1-4)GlcNAc(b1-4)GlcNAc(b1-4)GlcNAc
# Method in brief: as §1
# Kdn(a2-3)Gal(b1-3)GalNAc = target: Kdn(a2-3)Gal(b1-3)GalNAc
# Method in brief: as §1
# Man(b1-4)GlcNAc = target: Man(b1-4)GlcNAc
# Method in brief: as §1
# [29] = target: Neu5Ac(a2-3)Gal(b1-3)GlcNAc6S
# Method in brief: as §1
# [30] = target: Neu5Ac(a2-3)Gal(b1-3)[Neu5Ac(a2-6)]GlcNAc(b1-3)[Fuc(a1-3)[Gal(b1-4)]GlcNAc(b1-6)]Gal(b1-4)Glc
# Method in brief: as §1
# [31] = target: Neu5Ac(a2-3)Gal(b1-4)GlcNAc(b1-2)Man(a1-3)[Neu5Ac(a2-6)Gal(b1-4)GlcNAc(b1-2)Man(a1-6)]Man(b1-4)GlcNAc(b1-4)GlcNAc
# Method in brief: as §1
# [32] = target: Neu5Ac(a2-3)Gal(b1-4)GlcNAc(b1-3)Gal(b1-4)GlcNAc(b1-3)Gal(b1-4)GlcNAc
# Method in brief: as §1
# [33] = target: Neu5Ac(a2-3)Gal(b1-4)GlcNAc(b1-3)Gal(b1-4)GlcNAc(b1-3)[Neu5Ac(a2-3)Gal(b1-4)GlcNAc(b1-3)Gal(b1-4)GlcNAc(b1-6)]GalNAc
# Method in brief: as §1
# [34] = target: Neu5Ac(a2-3)Gal(b1-4)GlcNAc(b1-6)[Gal(b1-3)]GalNAc
# Method in brief: as §1
# [35] = target: Neu5Ac(a2-3)Gal6S(b1-4)[Fuc(a1-3)]GlcNAc
# Method in brief: as §1
# [36] = target: Neu5Ac(a2-6)Gal(b1-4)GlcNAc(b1-3)Gal(b1-4)GlcNAc(b1-6)[Gal(b1-3)]GalNAc
# Method in brief: as §1
# [37] = target: Neu5Ac(a2-8)Neu5Gc(a2-3)Gal(b1-4)GlcNAc
# Method in brief: as §1
binder,measurement,setting,value
Mg3lysM (Mycosphaerella graminicola) (protein) APQNPPTSCSAAPQPTGTGSPGTVCGSTTFTNYTVKAGDTLGAIAKQYNSGVCDIAKVNGIDNPDYIKPDQVLSIPANCVTPDNTSCVKPVPVITNTCVLGVGSTYTVKSGDSFSAIATSFNITLASLEARNPQIPNYDLIFPGQVINTPLCPNSVCDSIGTYVIESGDIFYNLAQSNNVTVGQLESLNVNVNVTDIHPGDIIILPHNCHNITASA,glycan array binding signal (z-score),Fuc(a1-2)Gal,-0.076
same,glycan array binding signal (z-score),[1],-0.042
same,glycan array binding signal (z-score),[2],0.259
same,glycan array binding signal (z-score),Fuc(a1-2)Gal(b1-4)GlcNAc,-0.021
same,glycan array binding signal (z-score),[3],-0.086
same,glycan array binding signal (z-score),[4],-0.089
same,glycan array binding signal (z-score),[5],-0.1
same,glycan array binding signal (z-score),[6],-0.127
same,glycan array binding signal (z-score),[7],-0.118
same,glycan array binding signal (z-score),[8],-0.072
same,glycan array binding signal (z-score),[9],0.01
same,glycan array binding signal (z-score),[10],0.023
same,glycan array binding signal (z-score),[11],-0.089
same,glycan array binding signal (z-score),[12],-0.058
same,glycan array binding signal (z-score),Gal(b1-3)GalNAc(b1-3)Gal,0.131
same,glycan array binding signal (z-score),[13],-0.12
same,glycan array binding signal (z-score),Gal(b1-3)GlcNAc(b1-2)Man,-0.123
same,glycan array binding signal (z-score),[14],-0.065
same,glycan array binding signal (z-score),[15],0.063
same,glycan array binding signal (z-score),[16],0.15
same,glycan array binding signal (z-score),[17],-0.157
same,glycan array binding signal (z-score),Gal(b1-4)GlcNAc(b1-2)Man,-0.039
same,glycan array binding signal (z-score),[18],-0.107
same,glycan array binding signal (z-score),[19],0.14
same,glycan array binding signal (z-score),[20],-0.078
same,glycan array binding signal (z-score),Gal3S(b1-4)Glc6S,-0.101
same,glycan array binding signal (z-score),Gal6S(b1-4)Glc,-0.027
same,glycan array binding signal (z-score),[21],-0.127
same,glycan array binding signal (z-score),[22],-0.108
same,glycan array binding signal (z-score),[23],-0.113
same,glycan array binding signal (z-score),GlcNAc(b1-3)Fuc,0.041
same,glycan array binding signal (z-score),[24],-0.109
same,glycan array binding signal (z-score),[25],-0.191
same,glycan array binding signal (z-score),[26],3.96
same,glycan array binding signal (z-score),[27],19.9
same,glycan array binding signal (z-score),[28],13.5
same,glycan array binding signal (z-score),Kdn(a2-3)Gal(b1-3)GalNAc,0.259
same,glycan array binding signal (z-score),Man(b1-4)GlcNAc,0.12
same,glycan array binding signal (z-score),[29],-0.154
same,glycan array binding signal (z-score),[30],0.077
same,glycan array binding signal (z-score),[31],-0.088
same,glycan array binding signal (z-score),[32],-0.099
same,glycan array binding signal (z-score),[33],0.153
same,glycan array binding signal (z-score),[34],-0.065
same,glycan array binding signal (z-score),[35],-0.14
same,glycan array binding signal (z-score),[36],0.12
same,glycan array binding signal (z-score),[37],0.137
